# High-throughput results (PubChem)
# The list is not random: actives were taken first. Their share in the collection is about 8%.
# PostGolgi yeast: phenotypic screen on post-Golgi transport, primary screen. 98,000 compounds, 0.9% hits. post-Golgi transport phenotypic cell assay. inhibition, % at 10 µM;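 further: yeast cells grown in 1536-well plates; yeast grown about 18 h at 30C before absorbance read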
# Pyk2 oligo antag: antagonists of Pyk2 self-association, primary screen, Q293 cells, FERM NanoBiT luminescence, HTS; active compounds read low; 99,000 compounds, 0.83% hits; Protein-tyrosine kinase 2-beta (Homo sapiens), Q14289; z-score (the deposit names both 25 µM and 10 µM); AID 1347419, 2020;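 active means Z-score of -3 or lower, scaled per plate to the spread of control and sample wells; inactive means z-score above -3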;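 further: negative z-score means lost luminescence so less FERM oligomerization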
# PostGolgi ctrl: growth inhibition of yeast control strain, primary screen, counter-screen for post-Golgi transport modulator project | efflux-deficient yeast background strain, growth absorbance A615, 16 h | inhibition, % at 10 µM | 98,000 compounds, 5% hits | AID 738, 2007
# Cav3 T inh: Cav3.2 calcium influx blockers – cell-based, Fluo-4 calcium fluorescence, FDSS, MLSMR library, primary screen; B-score at 10 µM; AID 449739, 2010; Cav3.2-expressing cells; active compounds read low; 100,000 compounds, 4% hits;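 active means single-dose well whose peak fluorescence ratio is a statistical outlier from its plate by either plate-standardised score or position-corrected B-score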
# Active calls of the source: *; x = not tested or not shown. Unless noted, no stated cut-off is given here; in the data, active means inhibition above about 30%; inactive means the rest.
SMILES,PostGolgi yeast,Pyk2 oligo antag,PostGolgi ctrl,Cav3 T inh
CCCc1nc2ccccc2c(=O)n1NC(=O)c1c(O)c2cccc3c2n(c1=O)CCC3,18,-0.09,29,-8*
CCn1c(SCC(=O)N2CCCC2)nc2ccccc2c1=O,-5,0.08,12,0.052
O=C(Nc1ccc(S(=O)(=O)Nc2nccs2)cc1)C1CCCCC1,-2,-0.21,5,0.33
O=S(=O)(NCCSCc1c(Cl)cccc1Cl)c1ccc2c(c1)OCCO2,-7,-4.3*,24,-3.6
Cc1ccc(NC(=O)N(CCCN2CCOCC2)Cc2cc3cc4c(cc3[nH]c2=O)OCO4)cc1,18,1.1,13,x
O=C(CNS(=O)(=O)c1ccccc1)NCc1ccccn1,1,0.19,8,1.3
CSCCC(NS(=O)(=O)c1ccc(Cl)cc1)C(=O)OCC(=O)NC1CC1 (configuration not stated),3,0.49,-3,-0.23
CCOc1cc(C)c(S(=O)(=O)Nc2ccc(Cl)cn2)cc1C,1,1.3,58*,-0.084
C=CCCN(C(C(=O)OC)C(C)C)S(=O)(=O)c1ccccc1Br (configuration not stated),x,x,x,-1.5
O=C1OCc2cc(NS(=O)(=O)c3cccs3)ccc21,0,-0.53,4,0.3
COC(=O)NC1CSCC1OC(=O)CN1C(=O)c2ccccc2C1=O (configuration not stated),2,-0.03,40*,0.54
O=C(CSc1nnc(-c2cccs2)n1Cc1ccccc1)NCc1ccc2c(c1)OCO2,-1,-0.94,6,-4.7*
N#CC1(Cc2ccc(Cl)cc2)c2ccccc2C=CN1C(=O)c1ccccc1 (configuration not stated),4,1.1,23,-3.2*
CC(Sc1ccsc1[N+](=O)[O-])C(=O)NCCc1ccc(Cl)cc1 (configuration not stated),70*,0.21,34*,-0.026
c1ccc(-c2n[nH]c(-c3ccccc3)c2-c2nc3ccccc3[nH]2)cc1,8,-0.88,13,-5.2*
Oc1ccc(Br)cc1/C=N/N1CCCCC1,x,0.82,x,x
CC(=O)c1sc2nc(-c3cccs3)ccc2c1N,0,0.35,24,-1.8
COc1cccc(C2=CC(c3ccc(C)cc3)n3ncnc3N2)c1 (configuration not stated),-19,x,0,-2.9
COc1ccc(C(O)(C(=O)NNc2ccc(C)cc2)c2cccs2)cc1 (configuration not stated),22,-0.25,-6,-0.14
CCOC(=O)CNC(=O)c1sc(NC(=O)c2cccc(F)c2)nc1C,-2,-0.31,35*,0.37
O=C(O)C1C2C=CC(C2)C1C(=O)N1CCOCC1 (configuration not stated),-10,-0.92,53*,-0.11
CC(=O)N1N=C(c2cccc(Cl)c2)OC1c1ccc(C(C)C)cc1 (configuration not stated),14,0.76,35*,-0.47
CNS(=O)(=O)c1cccc(C(=O)OC2CCCCC2=O)c1 (configuration not stated),1,-0.07,14,0.12
Cc1ccc(CNC(=O)CSc2nc3ccccc3c3nc(C)nn23)cc1,4,x,21,0.0089
Cc1c(Cl)c([N+](=O)[O-])nn1Cc1ccc(C(=O)N/N=C\c2cccc(Br)c2)o1,67*,-1.7,18,-6.4*
SMILES,PostGolgi yeast,Pyk2 oligo antag,PostGolgi ctrl,Cav3 T inh
FC(F)(F)c1cnc(Sc2nc3nccc(-c4ccc(Cl)cc4)n3n2)c(Cl)c1,-6,-0.87,39*,x
Cc1c(C(=O)c2ccc(Cl)cc2Cl)cnc2cc3c(cc12)OCO3,x,1.1,x,-4*
CCCN1CCN(C(=O)CCCn2c(C)c3cnn(-c4ccccc4)c(=O)c3c2C)CC1,-3,x,31*,1.4
CCN(CCCn1c(=S)[nH]c2ncccc2c1=O)c1ccccc1,-7,-0.15,4,-0.073
N#CCc1ccc(C(=O)c2ccccc2)s1,-6,0.75,0,0.25
O=C(Nc1ccc(F)cc1)c1cc(S(=O)(=O)Nc2ccc(F)cc2)cs1,25,-0.12,7,-5.8*
COc1ccc(C(=O)N2CCCc3ccccc32)cc1,-8,-0.74,-3,-0.021
Cc1nc2ccc(Nc3nc4cc(S(=O)(=O)N5CCOCC5)ccc4o3)cc2s1,-1,-1.5,24,-0.092
O=C(Nc1ccccc1C(=O)NC(Cc1c[nH]c2ccccc12)C(=O)O)c1ccco1 (configuration not stated),3,0.29,-10,x
CCc1nc2sc3c(c2c(=O)n1NC(=O)CCl)CCCC3,11,-0.41,-2,0.47
Cc1ccc(S(=O)(=O)NCCc2ccccc2)cc1,7,0.38,8,-2.4
CCc1ccc(CSc2nccn2-c2ccccc2)cc1,1,-1.2,7,-5.4*
O=C(OCCNC(=O)c1ccc2ccccc2n1)c1ccc(F)cc1,2,1.8,26,-3.2
Cc1c(N2C(=O)c3ccc(Br)cc3C2=O)c(=O)n(-c2ccccc2)n1C,-6,-0.44,5,-4.4*
O=C(O)c1cc(S(=O)(=O)N2CCOCC2)c(Sc2ccccn2)cc1Sc1ccccn1,1,0.11,4,0.93
COc1ccccc1OCCN1C(=O)S/C(=C\c2ccco2)C1=O,-1,0.26,10,-6.5*
CC(C)(C)NC(=O)C1Cc2ccccc2CN1C(=O)Nc1ccccc1Cl (configuration not stated),1,0.14,9,1
CC[C@H](C)/C=C(C)/C=C/C(=O)Cc1cc(O)c(C)c(O)c1C=O,x,x,x,-3.6*
O=C(NCCC1=CCCCC1)C(=O)NCc1ccccc1Cl,1,0.43,34*,-0.13
CCc1nnc(NC(=O)CSc2nnc(-c3ccccc3O)n2CC)s1,-4,-0.58,4,-4.8
COc1ccc2nc(NC(=O)Cc3cccs3)sc2c1,7,0.55,-2,0.081
CS(=O)(=O)c1nc(-c2ccccc2)cc(-c2ccccc2)c1C#N,2,-0.39,54*,0.64
O=C1CC(c2nc3ccccc3[nH]2)CN1c1cccc(C(F)(F)F)c1 (configuration not stated),x,x,x,-5.4*
O=C(NC1CCCC1)C1C2C=CC(C2)C1C(=O)N1CCOCC1 (configuration not stated),-5,2.4,-5,-0.046
CCOC(=O)c1nnn(-c2nc(N3CCCC3)nc(N3CCCC3)n2)c1-c1ccccc1,11,1.1,12,x
SMILES,PostGolgi yeast,Pyk2 oligo antag,PostGolgi ctrl,Cav3 T inh
Cc1cc(C)n(CC(O)Cn2c3ccc(Br)cc3c3cc(Br)ccc32)c(=O)n1 (configuration not stated),99*,-0.79,103*,-0.19
CC(=O)N1CCN(c2ccccc2NC(=O)COc2cc(C)ccc2C(C)C)CC1,-5,-2.7,15,-5.7*
Cc1ccc(-c2csc3ncnc(SCC(=O)c4ccc5c(c4)OCCO5)c23)cc1,4,0.07,2,-0.65
CCC(=O)NC1(C(F)(F)F)C(=O)Nc2c1c(=O)n(C)c(=O)n2C (configuration not stated),18,-0.36,2,2.9*
CCc1ccccc1NC(=O)c1cc(C2CC2)on1,-8,x,20,0.0045
O=c1c2ccccc2ncn1Cc1ccco1,-8,-0.5,5,0.62
Cn1c(/C=C/c2ccc([N+](=O)[O-])o2)nc2ccccc2c1=O,62*,-0.02,41*,-0.77
COc1ccc(CC(=O)NNC(=S)Nc2ccc(Br)cc2)cc1,1,0.6,10,-2.1
